Screening data as filed in PubChem.
MEKK2mut PB1 HTS – MEK5 binding signal on mutant MEKK2 PB1, primary screen, biochemical, multiplex bead flow cytometry, Alexa488-MEK5. Alexa488-MEK5 binding to MEKK2 mutant. percent response, % at 10 µM. 290,000 tested, 0.35% active; in the data active means percent response above about 24%, passing the limit was not always enough
MEKK3 PB1 HTS – modulators of MEKK3-MEK5 PB1 binding, primary screen, biochemical, wildtype MEKK3, multiplex bead flow cytometry, Alexa488-MEK5; Mitogen-activated protein kinase kinase kinase 3 (Homo sapiens), Q99759; binding response (% of control), % at 10 µM; 290,000 tested, 1.4% active; bead-based flow cytometry, Alexa488-MEK5 binding to MEKK3; actives lie on both sides; 0 = blocked by unlabeled MEK5, 100 = vehicle;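 active means binding response more than 3 SD above or below the average of its plate-row segment, actives on both sides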;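 further: Alexa488 bead fluorescence after subtracting the streptavidin-only scavenger bead signal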
Target sequence (Q99759 whole entry, looked up): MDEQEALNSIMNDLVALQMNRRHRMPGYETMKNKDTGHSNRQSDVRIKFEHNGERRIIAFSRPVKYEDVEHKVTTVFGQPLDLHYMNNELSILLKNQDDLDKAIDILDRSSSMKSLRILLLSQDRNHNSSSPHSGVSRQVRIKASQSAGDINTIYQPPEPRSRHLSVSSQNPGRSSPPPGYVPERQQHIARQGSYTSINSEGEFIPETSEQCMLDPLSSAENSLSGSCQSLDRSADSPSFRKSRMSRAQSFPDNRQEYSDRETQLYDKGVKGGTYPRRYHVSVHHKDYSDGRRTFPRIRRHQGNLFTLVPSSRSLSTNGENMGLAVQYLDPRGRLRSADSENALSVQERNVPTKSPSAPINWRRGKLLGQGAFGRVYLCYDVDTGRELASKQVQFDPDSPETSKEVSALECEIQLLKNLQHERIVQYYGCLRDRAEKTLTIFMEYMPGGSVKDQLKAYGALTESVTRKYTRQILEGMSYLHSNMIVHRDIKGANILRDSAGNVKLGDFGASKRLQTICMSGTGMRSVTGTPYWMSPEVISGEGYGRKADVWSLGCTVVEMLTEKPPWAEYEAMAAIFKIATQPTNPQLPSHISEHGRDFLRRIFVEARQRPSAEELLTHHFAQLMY
MEKK2wt PB1 HTS – modulators of MEK5 binding to wildtype MEKK2, primary screen, biochemical, multiplex bead flow cytometry, Alexa488-MEK5. Mitogen-activated protein kinase kinase kinase 2 (Homo sapiens), Q9Y2U5. Alexa488-MEK5 binding to MEKK2 WT; actives lie on both sides. binding response (% of control), % at 10 µM. 290,000 tested, 1.1% active. AID 1531, 2009; in the data active means binding response below about 67% or above about 130%
Beta2AR agonist – beta2AR agonists driving receptor internalization, primary screen, cell-based, FAP fluorogen, flow cytometry; Am2.2-beta2AR cells; AID 504454, 2011; 340,000 tested, 0.43% active; Beta-2 adrenergic receptor (Homo sapiens), P07550; response, % (test concentration not listed);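 active means response above a set limit, near 3 SD of response in nonfluorescent compounds, cut at about 42% in these data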
GRK2 aptamer HTS – compounds blocking aptamer binding on GRK2 – biochemical, human GRK2, bead flow cytometry, HTS, primary screen. FAM-aptamer displacement from GRK2. inhibition of aptamer binding, % at 10 µM. 330,000 tested, 0.59% active. AID 488847, 2010;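 active means inhibition of aptamer binding above 40%, roughly 3 SD of noise, on plates passing a quality check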;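 further: median bead fluorescence of bound FAM aptamer so fluorescent compounds give negative values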
MEKK2wt confirm – modulators of MEK5 binding to wildtype MEKK2, confirmation, biochemical, single concentration, multiplex bead flow cytometry; shares compounds with MEKK3 PB1 HTS; Alexa488-MEK5 binding to MEKK2 WT; actives lie on both sides; binding response (% of control), % at 10 µM; 5,900 tested, 2.4% active; in the data active means binding response below about 16% or above about 210%; inactive means in between
MEKK2mut confirm – mutant MEKK2 PB1-MEK5 binding signal retest – biochemical, single concentration, multiplex bead flow cytometry, confirmation; shares compounds with MEKK3 PB1 HTS; Alexa488-MEK5 binding to MEKK2 mutant; percent response, % at 10 µM; 5,900 tested, 2% active; AID 1893, 2009; in the data active means percent response mostly above about 71%, no sharp cut-off; inactive means mostly below about 38%;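 further: higher means compound restores mutant binding toward wildtype level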
MEKK3 confirm – MEKK3 wild-type PB1 binding to MEK5, inhibitors, confirmation, biochemical, bead multiplex flow cytometry, single concentration, wildtype. shares compounds with MEKK3 PB1 HTS. Alexa488-MEK5 binding to MEKK3; stronger effect = lower value. binding response (% of control), % at 10 µM. 5,900 tested, 1.8% active;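 active means binding response below 72% of control, or above a set upper limit, though filed actives all read lower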;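 further: 100% = DMSO only wells and 0% = binding blocked by excess unlabeled MEK5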
* hit, by the source's call; · = not tested or not shown; [ ] = remark or other dose. A selection: hits, their analogues and other compounds. The true share with any hit is near 2.9%.

SMILES	MEKK2mut PB1 HTS	MEKK3 PB1 HTS	MEKK2wt PB1 HTS	Beta2AR agonist	GRK2 aptamer HTS	MEKK2wt confirm	MEKK2mut confirm	MEKK3 confirm
Cc1ccc2c(c1)[C@@H]1CN(C)CC[C@@H]1N2C(=O)Nc1cccc(C(F)(F)F)c1	26.0	110.0	139.0*	10.3	0.0	110.0	5.0	97.0
CC1N=C(c2ccccc2)c2cc(Br)ccc2NC1=O (stereo not drawn)	3.0	103.0	103.0	-6.8	2.0	·	·	·
CN1CC=C(/C=C/c2ccc(-c3ccccc3)cc2)CC1	10.0	110.0	167.0*	·	0.0	163.0	30.0	104.0
CCCNC(=O)N1[C@H]2CC[C@@H]1C(C(=O)OC)=C(c1ccc(OC(F)(F)F)cc1)C2	·	·	·	-13.4	0.0	·	·	·
CC1(C)NC(=S)C(C)(C)N1N=O	·	·	·	11.3	·	·	·	·
COc1ccc(N2C(=O)/C(=C/c3cc(C)n(-c4ccc(C)cn4)c3C)C(=O)NC2=S)c(OC)c1	-20.0	51.0	33.0*[inhibitor]	12.1	2.0	85.0	-5.0	98.0
COc1cccc(-c2nn(Cc3ccccc3)cc2C(=O)O)c1	1.0	98.0	97.0	-0.6	1.0	·	·	·
CCCCCCCSc1cc(OC)c(CCN(C)C)cc1OC	28.0*	104.0	147.0*	37.0	0.0	155.0	21.0	100.0
O=C(N/N=C/c1c(O)n(CCC2=CCCCC2)c(=S)[nH]c1=O)c1ccccc1	0.0	154.0*	108.0	10.7	1.0	99.0	-2.0	104.0
O=C1NC(=O)C(CCc2ccncc2)(Cc2ccc([N+](=O)[O-])cc2)C(=O)N1	0.0	140.0*	107.0	24.4	5.0	100.0	2.0	100.0
O=C1N(c2cccc(Cl)c2)C(c2cccnc2)N2CCCN12 (stereo not drawn)	-11.0	74.0*[inhibitor]	77.0	0.5	0.0	101.0	-1.0	103.0
CC[n+]1c(SC)ccc2cc(OC)ccc21	1.0	175.0*	108.0	-0.3	3.0	107.0	5.0	103.0
Cc1cccc(OP(N)(=O)Oc2cccc(C)c2)c1	29.0	132.0*	120.0	4.6	0.0	92.0	-12.0	97.0
COc1ccc(OC)c(N2C(=O)/C(=C/c3ccco3)C(=O)NC2=S)c1	-25.0	85.0	66.0*[inhibitor]	·	100.0*	98.0	2.0	100.0
COc1cccc(C2CC3C(=O)C=CC2N3Cc2ccccc2)c1 (stereo not drawn)	1.0	157.0*	105.0	8.6	2.0	98.0	-9.0	99.0
CCN(CC)c1ccc(CN(C)CCc2ccc(OC)c(OC)c2)cc1	24.0*	115.0	135.0*	0.2	4.0	114.0	7.0	107.0
CC/C(=N\N1CCN(C)CC1)c1c(O)[nH]c(=O)[nH]c1=O	0.0	140.0*	105.0	-8.2	1.0	104.0	4.0	100.0
Cc1[nH]c2ccc(OCc3ccccc3)cc2c1CCN	18.0	110.0	162.0*	-1.1	0.0	133.0	14.0	105.0
CCCCCSc1cc(OC)c(CCN)cc1OC	14.0	107.0	127.0	-20.1	0.0	·	·	·
COc1ccc(CCN(C)Cc2ccc(F)cc2F)cc1OC	2.0	102.0	99.0	-4.7	0.0	·	·	·
C=C1C(=O)O[C@@H]2C[C@@H](C)[C@@H]3C4OC4C(=O)[C@@]3(C)[C@@H](O)[C@H]12 (stereo partly drawn)	4.0	69.0*[inhibitor]	70.0	43.3*	2.0	97.0	-5.0	101.0
OCCNc1c2c(nc3ccccc13)CCCC2	-42.0	0.0*[inhibitor]	0.0*[inhibitor]	-14.0	1.0	104.0	-2.0	104.0
CCC1(CCC(C)C)C(=O)NC(=S)NC1=O	·	·	·	1.2	·	·	·	·
c1ccc(CNc2c3c(nc4ccccc24)CCC3)cc1	1.0	100.0	122.0	1.2	0.0	·	·	·
C=C1C(=O)O[C@H]2C[C@@H](C)[C@@H]3C=CC(=O)[C@@]3(C)C[C@H]12	-5.0	94.0	97.0	·	·	·	·	·
SMILES	MEKK2mut PB1 HTS	MEKK3 PB1 HTS	MEKK2wt PB1 HTS	Beta2AR agonist	GRK2 aptamer HTS	MEKK2wt confirm	MEKK2mut confirm	MEKK3 confirm
O=C(N/N=C/c1c(O)n(CCC2=CCCCC2)c(=O)[nH]c1=O)c1ccccc1	1.0	149.0*	111.0	1.2	0.0	100.0	-1.0	104.0
NP(=O)(Oc1ccccc1)Oc1ccccc1	·	·	·	2.0	·	·	·	·
CC(=NCCCn1ccnc1)c1c(O)n(C2CCCCC2)c(=O)[nH]c1=O	23.0	132.0*	113.0	0.9	0.0	103.0	-2.0	106.0
Nc1ccccc1N=Cc1c(O)n(CCC2=CCCCC2)c(=O)[nH]c1=O	-2.0	104.0	96.0	-3.1	0.0	·	·	·
CN(C)CCN(CC1CCCN(Cc2ccccc2F)C1)C(=O)Cc1ccccc1F (stereo not drawn)	30.0*	111.0	121.0	10.9	0.0	115.0	5.0	102.0
BrCC(Br)C1CCC(Br)C(Br)C1 (stereo not drawn)	·	·	·	-3.9	23.0	·	·	·
CN1C(=O)CCC2(C)C1=CCC1C2CCC2(C)C1CCC2(C)O (stereo not drawn)	·	·	·	-2.0	·	·	·	·
Cc1cc(OC(=O)c2cccs2)c2c3c(c(=O)oc2c1)CCCC3	0.0	151.0*	108.0	28.7	6.0	100.0	-3.0	101.0
CN(C)CCN(CC1CCCN(Cc2ccccc2F)C1)C(=O)Cc1c(F)cccc1F (stereo not drawn)	10.0	104.0	114.0	-2.3	0.0	·	·	·
CC1(C)CC2CCC(O)C2C(CCO)N1 (stereo not drawn)	·	·	·	6.6	·	·	·	·
O=c1cccc2n1CC1CC2CN(Cc2ccc3c(c2)OCO3)C1 (stereo not drawn)	-27.0	2.0*[inhibitor]	-1.0*[inhibitor]	2.5	5.0	109.0	16.0	109.0
CN1C(=O)C(c2ccc([N+](=O)[O-])cc2[N+](=O)[O-])C(=O)N(C)C1=O	3.0	101.0	109.0	0.7	0.0	·	·	·
COc1ccc(CC2(CCc3ccncc3)C(=O)NC(=O)NC2=O)cc1	-8.0	85.0	85.0	-1.1	0.0	·	·	·
OCCNCCc1c[nH]c2ccc(OCc3ccccc3)cc12	31.0*	109.0	164.0*	21.3	0.0	167.0	30.0	108.0
Cc1ccc(-n2c(C)cc(/C=C3/C(=O)NC(=O)N(C)C3=O)c2C)cc1	0.0	87.0	95.0	-11.4	0.0	·	·	·
